Experimental findings from PubChem BioAssay AID720723 (Molecular Libraries Program, Specialized Chemistry Center, …, 2013) are described below.

The IC50 is the concentration that gives 50% inhibition.

Structures are written as SMILES. Unmarked numbers belong to inactive results. Activity calls are given as the source filed them. No cut-off is given here; in the data, nearly all actives have IC50 up to about 87 µM.

The assay can be described thus: rhodamine 123 fluorescence quenching, dose response, artefact control for mitochondrial permeability transition pore inhibitor project, biochemical, dry powder samples (AID 720723). The settings on record: Rhodamine 123 fluorescence quenching counterscreen, cell-free. (Counterscreens check selectivity or assay interference.)
Take `COc1ccc(Cl)cc1C(=O)Nc1ccc(CN2CCCCC2)cc1`: the IC50 was 85.9 µM (active).

In the case of `COc1ccc(C)c2sc(N(CCCN(C)C)C(=O)CS(=O)(=O)c3ccc(F)cc3)nc12`, the concentration for half-maximal inhibition (IC50) was 87.8 µM (active).

As to `Cc1cc(C)c2nc(N(CCCN(C)C)C(=O)c3ccc(S(=O)(=O)N4CCCCCC4)cc3)sc2c1`, the IC50 was 20.9 µM (active).

Turning to `CN1CCC[C@@H]1CCO[C@](C)(c1ccccc1)c1ccc(Cl)cc1`, the half-maximal inhibitory concentration (IC50) is 27.5 µM (active).

In the case of `O=C(CC1NCCc2ccccc21)Nc1ccc(Cl)cc1` (stereo not drawn), the IC50 was 82.4 µM (active).

Turning to `CCN(CC)c1ccc(NC(=O)c2cc(Cl)ccc2OC)cc1`, the IC50 was 41.2 µM (active).

As to `Cc1cc(C)c2nc(N(CCCN(C)C)C(=O)C3=COCCO3)sc2c1`, the IC50 is > 101 µM.

On to `CC(C)(C)c1ccccc1OCCCCCNCCO`, for which the IC50 is 42.8 µM (active).
